Assay results published in PubChem BioAssay (NCI).
This is part of a sample that, as a whole, favours compounds with a hit. Of some 83,000 tested, about 20% had one in any assay.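 In brief: 96-well plates, 48 h treatment, single concentration, percent growth endpoint.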 Values without a mark were called inactive. The source made the active and inactive calls. How the source made its calls: active means growth percent below 10; inactive means the rest.

system: MDA-MB-468 breast; experiment: NCI-60 one-dose screen, 48 h (100 = growth as untreated, 0 = no growth, -100 = all killed); conditions: 10 µM unless noted

Row | SMILES | growth
1 | C=CCn1c(SCC(=O)c2ccc(Br)cc2)nnc1-c1c[nH]c2ccccc12 | 86.9%
2 | C=C1C(=O)O[C@H]2[C@H]1CC/C(COC(=O)NCc1[nH]nc3ccccc13)=C\CC[C@@]1(C)O[C@@H]21 | 20.4%
3 | COc1cc2nc(SCc3cc(OC)c(OC)c(OC)c3)n(-c3ccccc3OC)c(=O)c2cc1OC | 97.9%
4 | Cc1nnc2c(Cc3ccccc3)nc3ccccc3n12 | 89.6%
5 | Cn1ccnc1C(=O)/C=C/c1ccc(CC(=O)Nc2ccccc2)cc1 | -12.9% (active)
6 | C=C(CN=[N+]=[N-])[C@@H]1CC[C@]2(C)[C@H](CC[C@@H]3[C@H]4[C@H]5OC(=O)[C@@]4(CCC5(C)C)CC[C@]32C)[C@@]1(C)CCC#N | 72.3% [100 µM]
7 | COc1cc(/C=C/C(=O)N2CCN(C(=O)/C=C/c3cc(OC)c(OC)c(OC)c3)CC2)cc(OC)c1OC | 102%
8 | CCNC(=O)Oc1ccc(/C(=C(\C)c2ccccc2)c2ccc(OCCN3CCCCC3)cc2)cc1 | 76.6%
9 | CCCOC(=O)Nc1nc2ccc(SCC(C)C)cc2s1 | -9.94% (active)
10 | CC1(/C=N/NC(N)=S)NC(=O)NC1=O (stereo not drawn) | 102%
11 | O=c1cc(CSc2nnc(-c3ccccc3)n2-c2ccc(F)cc2)c2ccc3ccccc3c2o1 | 93.2%
12 | C=CC(=O)N1CC2(CC(n3nc(-c4ccc(Oc5ccccc5)cc4)c4c(N)ncnc43)C2)C1 | -8.12% (active)
13 | CCN=C1C=CC(=C(c2ccc(N(CC)CC)cc2)c2ccc(N(CC)CC)cc2)c2ccccc21 | -74.1% (active)
